# Data as given in paper PMC7826789 (International Journal of Molecular Sciences, 2021).
# Legend:
# Settings in all cases: Compound Concentration (nM):1000
# [1] = tested on: BRSK2
# [2] = tested on: BTK
# [3] = tested on: BUB1
# [4] = tested on: T1, CAMK1B
# T1 construct: gene PNCK
# [5] = tested on: CAMK1D
# [6] = tested on: CAMK1G
# [7] = tested on: CAMK1
# [8] = tested on: CAMK2A
# [9] = tested on: CAMK2B
# [10] = tested on: CAMK2D
# [11] = tested on: CAMK2G
# [12] = tested on: CAMK4
# [13] = tested on: CAMKK1
# [14] = tested on: CAMKK2
# [15] = tested on: CASK
# [16] = tested on: T2, CDC2L1
# T2 construct: gene CDK11B
# [17] = tested on: CDC2L2
# [18] = tested on: T3, CDC2L5
# T3 construct: gene CDK13
# [19] = tested on: T4, CDK11
# T4 construct: gene CDK19
# [20] = tested on: CDK2
# 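Note: KINOMEscan scanMAX binding as percent activity remaining versus control; lower means stronger binding.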
SMILES,Percent Control [1],Percent Control [2],Percent Control [3],Percent Control [4],Percent Control [5],Percent Control [6],Percent Control [7],Percent Control [8],Percent Control [9],Percent Control [10],Percent Control [11],Percent Control [12],Percent Control [13],Percent Control [14],Percent Control [15],Percent Control [16],Percent Control [17],Percent Control [18],Percent Control [19],Percent Control [20]
COc1cc2ncnc(Nc3ccc4c(cnn4Cc4ccccc4)c3)c2cc1OC.Cl [GW282449A],100%,40%,100%,100%,100%,100%,100%,100%,100%,100%,100%,100%,100%,100%,93%,100%,100%,100%,100%,100%
CCS(=O)(=O)c1ccc(OC)c(Nc2ncc(-c3cccc(F)c3)o2)c1 [GW621970X],89%,71%,100%,100%,100%,100%,100%,85%,100%,100%,100%,100%,100%,100%,90%,100%,99%,100%,100%,100%
CC1=C(C(=O)Nc2ccc3[nH]ncc3c2)C(c2ccc3ccccc3c2)CC(=O)N1 (stereo not shown) [GSK270822A],73%,13%,60%,67%,97%,91%,83%,87%,87%,79%,79%,100%,70%,69%,86%,100%,90%,85%,90%,100%
COc1cc(/C=N/Nc2ncnc3[nH]ncc23)ccc1O [GW578748X],61%,44%,23%,83%,85%,100%,100%,80%,100%,96%,100%,100%,96%,88%,63%,100%,100%,100%,100%,100%
COc1ccc2cc(-c3c(-c4ccncc4)nc(-c4ccc(S(C)(=O)=O)cc4C)n3C)ccc2c1 [SB-633825],73%,45%,33%,53%,96%,83%,93%,87%,97%,77%,76%,87%,77%,73%,84%,92%,96%,91%,100%,79%
O=C(Nc1n[nH]c2nc(-c3ccc(O)cc3)c(Br)cc12)C1CC1 [SB-725317],47%,97%,94%,100%,100%,100%,100%,93%,97%,100%,100%,100%,100%,100%,100%,100%,100%,90%,100%,51%
CCS(=O)(=O)c1ccc(OC)c(Nc2ncc(-c3cccc(OC)c3)o2)c1 [GW580509X],96%,99%,95%,100%,99%,100%,87%,71%,80%,97%,93%,100%,97%,79%,95%,100%,100%,100%,100%,100%
NS(=O)(=O)c1ccc(N/N=C2\C(=O)Nc3ccc(Cl)cc32)cc1 [GW280670X],86%,100%,100%,100%,100%,100%,100%,100%,100%,100%,100%,100%,100%,100%,100%,100%,100%,100%,100%,83%
NS(=O)(=O)c1ccc(N/N=C2\C(=O)Nc3ccc(C(=O)NCCc4c[nH]cn4)cc32)cc1 [GW300660X],89%,100%,54%,85%,100%,100%,100%,100%,100%,100%,100%,100%,100%,100%,100%,100%,100%,79%,100%,–
COc1cc2ncn(-c3cc(O[C@H](C)c4ccccc4Cl)c(C(N)=O)s3)c2cc1OC [GSK237701A],47%,53%,56%,87%,91%,93%,86%,89%,100%,82%,88%,100%,92%,43%,88%,100%,97%,75%,84%,–
COc1ccccc1-c1cc(/C=C2\C(=O)Nc3ncc(Br)cc32)cc(Br)c1O [GW442130X],100%,99%,73%,78%,100%,100%,100%,85%,88%,100%,100%,94%,100%,100%,100%,100%,100%,91%,62%,89%
C/C(Nc1ccc(S(N)(=O)=O)cc1)=C1/C(=O)Nc2ccccc21 [GW335962X],81%,83%,90%,79%,83%,86%,52%,79%,72%,100%,95%,100%,76%,82%,87%,100%,81%,65%,100%,87%
CN(C)c1cc2c(Nc3ccc4c(cnn4Cc4ccccc4)c3)ncnc2cn1 [GW282974X],88%,64%,63%,98%,96%,91%,95%,74%,62%,72%,82%,100%,77%,73%,100%,100%,100%,67%,99%,79%
Nc1ncnc2occ(-c3ccc(NC(=O)Nc4cc(C(F)(F)F)ccc4F)cc3)c12 [GW770249X],88%,87%,98%,94%,93%,94%,77%,100%,100%,100%,92%,100%,97%,82%,95%,99%,68%,1.4%,0%,38%
Cl.O=C(Nc1ccc(Oc2ccc3[nH]c(NC(=O)c4ccccc4)nc3c2)cc1)Nc1cc(C(F)(F)F)ccc1F [GW709042A],73%,93%,92%,100%,97%,100%,95%,100%,95%,100%,100%,100%,100%,100%,93%,92%,100%,100%,23%,100%
Cl.O=C(Nc1ccc(Oc2ccc3[nH]c(NC(=O)c4ccco4)nc3c2)cc1)Nc1cc(C(F)(F)F)ccc1F [GW683134A],98%,95%,95%,100%,100%,100%,59%,85%,79%,100%,100%,90%,100%,100%,100%,100%,100%,95%,13%,96%
COc1cc(N2CCN(C(C)C)CC2)ccc1Nc1nc(Nc2ccc(F)cc2C(=O)NC[C@@H](O)CO)c2cc[nH]c2n1 [GSK1392956A],100%,100%,88%,60%,40%,75%,73%,69%,64%,87%,90%,57%,79%,45%,78%,100%,100%,64%,91%,86%
CCc1ccc(Oc2nccc(-c3c(-c4ccc(F)cc4)ncn3C3CCNCC3)n2)cc1 [SB-242719],100%,100%,73%,100%,86%,100%,90%,67%,63%,100%,100%,100%,100%,100%,83%,89%,66%,100%,95%,100%
